The panel holds about 79,000 compounds, 15% with a hit somewhere; the sample as a whole holds those more often. Active and inactive are the calls of the source. No stated cut-off is given here; in the data, active means growth inhibition above about 70%; inactive means the rest.
Key:
[1] = NCI Yeast Anticancer Drug Screen. Data for the rad50 strain (AID 155);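 further: 0% = growth of vehicle-only cultures of the same strain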; conditions: S. cerevisiae rad50 strain growth inhibition; at 50.0 µM; stronger effect = higher value
Procedure, shortened: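 Cells are treated with compound, grown, and their growth is then scored against vehicle-only cultures of the same repair-deficient yeast strain.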

[2] = NCI Yeast Anticancer Drug Screen. Data for the mec2-1 strain (AID 157); conditions: S. cerevisiae mec2-1 strain, at 50.0 µM, stronger effect = higher value
Procedure, shortened: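 Cells of the genetically defined mec2-1 yeast strain are incubated with test compound. Inhibition of growth is calculated against vehicle-treated controls.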

[3] = NCI Yeast Anticancer Drug Screen. Data for the sgs1 mgt1 strain (AID 161);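 further: 0% = growth of cultures given vehicle only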; conditions: S. cerevisiae sgs1 mgt1 strain, at 50.0 µM, stronger effect = higher value
Procedure, shortened: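 Genetically altered yeast, compound exposure, growth inhibition relative to vehicle.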

[4] = NCI Yeast Anticancer Drug Screen. Data for the cln2 rad14 strain (AID 165);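 further: 0% = growth equal to vehicle treated cultures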; conditions: S. cerevisiae cln2 rad14 strain, at 50.0 µM, stronger effect = higher value
Procedure, shortened: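 The screen exposed genetically defined yeast (cln2 rad14) to test compounds and scored growth inhibition relative to vehicle-treated controls.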

[5] = NCI Yeast Anticancer Drug Screen. Data for the bub3 strain (AID 167); conditions: S. cerevisiae bub3 mutant strain, at 50.0 µM, stronger effect = higher value
Procedure, shortened: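 Part of a panel of yeast mutants defective in DNA damage repair or cell cycle regulation. Each strain is grown with compound, and inhibition is calculated relative to solvent-treated cultures.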

[6] = NCI Yeast Anticancer Drug Screen. Data for the mlh1 rad18 strain (AID 175); conditions: S. cerevisiae mlh1 rad18 strain growth inhibition; at 50.0 µM; stronger effect = higher value
Procedure, shortened: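 Compound-treated yeast growth, normalised to vehicle controls. Strain bears defined DNA repair mutations.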

Measured: growth inhibition

CC(=O)CC(=O)Nc1cccc(O)c1
inactive: [1] -15% | [2] -21.8% | [3] -14.9% | [4] 11.8% | [5] -3.85% | [6] -2.85%

CC(=O)Oc1cc(I)cc(C(=O)O)c1
inactive: [1] -10% | [2] 9.85% | [3] -1.05% | [4] -9.15% | [5] 3.3% | [6] -10.4%

C/C(=C/C(C)C)C(C)(C#N)C(N)=O (configuration not stated)
inactive: [1] 8.75% | [2] 5.8% | [3] 1.2% | [4] 8.25% | [5] 8.75% | [6] 4.35%

O=C(O)CCCC[P+](c1ccccc1)(c1ccccc1)c1ccccc1
inactive: [1] 21.1% | [2] 7.8% | [3] 13.5% | [4] 7.5% | [5] 35.3% | [6] 27.8%

O=C(O)c1ccc(C2=Cc3cc(Cl)ccc3OC2)cc1
inactive: [1] 19.6% | [2] -5.1% | [3] -19.4% | [4] 26.2% | [5] -15.1% | [6] -11.1%

O=C(Nc1ccccc1)c1cc2ccccc2oc1=O
inactive: [1] 6.95% | [2] -2.65% | [3] -4.5% | [4] 4.75% | [5] -13.2% | [6] 9.55%

COc1ccccc1/C=N/NC(=O)CCCCCCCCC(=O)N/N=C/c1ccccc1OC
inactive: [1] 0.95% | [2] -4% | [3] -4.4% | [4] -11.2% | [5] -5.5% | [6] 14.5%

O=[N+]([O-])c1ccc2nc(-c3ccccn3)c(-c3ccccn3)nc2c1
inactive: [1] 43.9% | [2] 18.4% | [3] 42.6% | [4] 18.1% | [5] 47.5% | [6] 41%

COC1OC(CI)C(OC(=O)c2ccccc2)C(OC(=O)c2ccccc2)C1OC(=O)c1ccccc1 (configuration not stated)
inactive: [1] 10.8% | [2] 21.4% | [3] 10.2% | [4] 15.2% | [5] 36.1% | [6] 33.5%

CCOC(=O)C1C(c2ccc(N(C)C)cc2)c2cc3c(cc2OC1(C)N1CCCC1)OCO3 (configuration not stated)
inactive: [1] -13.6% | [2] 9.1% | [3] -2.1% | [4] 14.3% | [5] -3.15% | [6] 2.85%

CC(=O)C(C)CCOC1(C)OCCC1C (configuration not stated)
inactive: [1] -7.4% | [2] 5.25% | [3] -13.1% | [4] -22.2% | [5] -36.4% | [6] 7%

O=c1c2ccccc2n2c(-c3ccccc3O)nnc2n1-c1ccccc1
inactive: [1] 6.5% | [2] 14.8% | [3] 35.1% | [4] 26.2% | [5] 6.6% | [6] 18.2%

CCOC(=O)C1CCN(S(=O)(=O)c2ccccc2)CC1
inactive: [1] 3.4% | [2] -7.3% | [3] 11.8% | [4] -38.1% | [5] 18.6% | [6] -6.15%

Cc1cccc(N=C2NC(=O)C(CC(=O)Nc3ccc(Cl)cc3C)S2)c1 (configuration not stated)
inactive: [1] 0.05% | [2] -1.9% | [3] 1.95% | [4] 3.55% | [5] 8.15% | [6] 3%

CC1(C)OCC2(CO1)CSCCCSCC1(COC(C)(C)OC1)CSCCCSC2
inactive: [1] -5.65% | [2] -12.9% | [3] -8.75% | [4] -11.8% | [5] -25.5% | [6] -3.8%

N#CC(OC(=O)c1cccc(C(=O)OC(C#N)(C(F)(F)F)C(F)(F)F)c1Sc1ccccc1)(C(F)(F)F)C(F)(F)F
inactive: [1] 27% | [2] 13.8% | [3] -10.1% | [4] -7.8% | [5] 7.55% | [6] -1.3%

OCCNCc1cccc(-c2ccccc2)c1O
inactive: [1] 24.6% | [2] 3% | [3] 15.9% | [4] -18.8% | [5] 8.2% | [6] 16.9%

CC(C)(c1ccc([N+](=O)[O-])cc1)c1ccc(N)c([N+](=O)[O-])c1
inactive: [1] 0.65% | [2] -9.65% | [3] -10.6% | [4] 0.1% | [5] -9.1% | [6] -13.1%

Cc1cc2nc(-c3cc4cc(Cl)cc(Cl)c4oc3=O)[nH]c2cc1C
inactive: [1] 10.6% | [2] 17.8% | [3] 2.7% | [4] -5.4% | [5] 17.2% | [6] -0.4%

Clc1ccc(OCC(COc2ccc(Cl)cc2)(COc2ccc(Cl)cc2)COc2ccc(Cl)cc2)cc1
inactive: [1] -0.75% | [2] 2.75% | [3] -4.8% | [4] 5.9% | [5] -4.45% | [6] 0.7%

O=C(NC1=C(Cl)C(=O)c2ccccc2C1=O)C(=O)c1c(O)c2ccccc2oc1=O
active: [1] 83.5% | [2] 85.8% | [3] 87.8% | [4] 84.2% | [5] 84.6% | [6] 91.3%

CCCCCOC(=O)CC(CC(=O)OCCCCC)C(=O)OCCCCC
inactive: [1] 14.3% | [2] 5.15% | [3] 14% | [4] -3.8% | [5] -28.6% | [6] 1.75%

CN(C)CCCCl
inactive: [1] -16.1% | [2] -3.05% | [3] 8.75% | [4] -26.8% | [5] -15.5% | [6] -17.3%

CCN(CC)COC(=O)C(C)(C)C
inactive: [1] -13.1% | [2] 10.6% | [3] -12.9% | [4] -35% | [5] -9.25% | [6] -4.2%

CCCCNC(=O)Nc1nc2ccccc2s1
inactive: [1] 25.3% | [2] 2.15% | [3] 11.5% | [4] 38% | [5] -3% | [6] -1.7%

Cc1nc(N)c2c(ncn2C2OC(CO)C(O)C2O)n1 (configuration not stated)
inactive: [1] 9.35% | [2] 1.85% | [3] -5.3% | [4] -8.8% | [5] -9.15% | [6] 14.6%

CC(=O)[O-].Cc1ccnc(NS(=O)(=O)c2ccc(N=Cc3ccccc3[O-])cc2)n1.Cc1ccnc(NS(=O)(=O)c2ccc(N=Cc3ccccc3[O-])cc2)n1.[Cu+2]
inactive: [1] 9% | [2] 2% | [3] 2.6% | [4] 19.1% | [5] 11.1% | [6] 34.4%

C[C@H](CCC(=O)O[C@@H]1CC[C@@]2(C)C(CC[C@H]3[C@@H]4CC[C@H]([C@H](C)CCc5nc6ccccc6[nH]5)[C@@]4(C)CC[C@@H]32)C1)[C@H]1CC[C@H]2[C@@H]3CCC4C[C@H](O)CC[C@]4(C)[C@H]3CC[C@]12C (some centres not stated)
inactive: [1] 5.8% | [2] -2.55% | [3] -16.4% | [4] 11.3% | [5] 6.2% | [6] -6.05%

CCCCCCCCCC1OCCC(C)O1 (configuration not stated)
inactive: [1] 20.2% | [2] 9.95% | [3] -0.6% | [4] -20.9% | [5] 9.5% | [6] 21.2%

FC(F)(F)C(c1ccc(Cl)cc1)c1ccc(Cl)cc1
inactive: [1] 42.6% | [2] 28.8% | [3] 40.6% | [4] 34.5% | [5] 5.95% | [6] 30.6%

C(=N\N=C\c1ccccc1)/c1ccccc1
inactive: [1] 14.7% | [2] 4.65% | [3] 3.5% | [4] -52.5% | [5] -1.15% | [6] 16.6%

S=C(NCc1ccco1)Nc1ccccc1Cl
inactive: [1] 5.5% | [2] -4.1% | [3] 16.2% | [4] 4.5% | [5] 4.4% | [6] 1.2%

CC(=O)/C(=C\c1ccccc1)C(=O)CCN(C)C
inactive: [1] 21.9% | [2] 36.6% | [3] 14.4% | [4] 12.2% | [5] 7% | [6] -9.9%

CCO[C@H]1c2cc3c(cc2[C@@H](c2cc(OC)c(OC)c(OC)c2)[C@H]2C(=O)OC[C@@H]21)OCO3
inactive: [1] 11.4% | [2] 6.25% | [3] 26.9% | [4] 28.7% | [5] 12.7% | [6] 24.9%

O=C(O)CCC(=O)NC1c2ccccc2Oc2ccccc21
inactive: [1] -5.9% | [2] -1.75% | [3] 11.6% | [4] -10.2% | [5] 7.85% | [6] 5.95%

O=C(NNC(=O)c1cccc2ccccc12)c1cccc(Cl)c1
inactive: [1] 3.5% | [2] -41.5% | [3] -6.9% | [4] 4.05% | [5] -4.05% | [6] -13.9%

COC(=O)c1ncn(C(C(=O)OC)C(=O)OC)c1O
inactive: [1] -5.6% | [2] -6.75% | [3] -4.75% | [4] -14.4% | [5] -5.1% | [6] -10.8%

— PubChem BioAssay (NCI)
